Several values for one entry are separate records, joined by “and”; a condition that tells them apart may be missing. Identical values can stand only once. In all, about 5,500 compounds went through this assay and about 2,000 (36%) were called active. Roughly 18% stayed inconclusive and do not appear here. Rule as the data show it: active = normalized growth mostly below about 0.91 (no sharp cut-off); inconclusive = no clear call, values can overlap the other calls; inactive = mostly above about 0.92. Some of the results follow.
Assay: chemical genetic growth profiling, strain panel (AID 1159580);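 also: tested at 20 µM; growth read once vehicle control cultures reached saturation at 30 °C; 1 = growth at the plate median or of vehicle wells; lower values mean less growth of the strain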
Conditions: S. cerevisiae deletion strains, growth OD
[1] = locus YPL055C, strain LGE1, hits give low values

Measured: normalized growth

Cc1cc(C(C)(C)CC(C)(C)C)ccc1OCCOCC[N+](C)(C)Cc1ccccc1
active: locus YAL013W, strain DEP1, hits give low values 0.056 | locus YAL021C, strain ccr4, hits give low values 0.0621 | locus YAL026C, strain drs2, hits give low values 0.0577 | locus YAL030W, strain snc1, hits give low values 0.0548 | locus YBL061C, strain skt5, hits give low values 0.0577 | locus YBR009C, strain hhf1, hits give low values 0.0593 | locus YBR021W, strain FUR4, hits give low values 0.0884 | locus YBR023C, strain chs3, hits give low values 0.0588 | locus YBR171W, strain sec66, hits give low values 0.0729 | locus YBR229C, strain ROT2, hits give low values 0.0513 | locus YBR231C, strain swc5, hits give low values 0.0584 | locus YBR279W, strain paf1, hits give low values 0.0568 | locus YCL011C, strain gbp2, hits give low values 0.0539 | locus YCL016C, strain dcc1, hits give low values 0.0604 | locus YCL029C, strain bik1, hits give low values 0.0578 | locus YCL061C, strain MRC1, hits give low values 0.0639 | locus YCL069W, strain vba3, hits give low values 0.0588 | locus YCR088W, strain abp1, hits give low values 0.0592 | locus YDL005C, strain med2, hits give low values 0.0722 | locus YDL035C, strain GPR1, hits give low values 0.0517 | locus YDL040C, strain nat1, hits give low values 0.0573 | locus YDL074C, strain BRE1, hits give low values 0.0803 | locus YDL101C, strain DUN1, hits give low values 0.0608 | locus YDL134C, strain PPH21, hits give low values 0.0535 | locus YDL185W, strain tfp1, hits give low values 0.0735 | locus YDL192W, strain arf1, hits give low values 0.0575 | locus YDR001C, strain nth1, hits give low values 0.0561 | locus YDR069C, strain doa4, hits give low values 0.0594 | locus YDR101C, strain arx1, hits give low values 0.0572 | locus YDR137W, strain rgp1, hits give low values 0.0892 | locus YDR159W, strain sac3, hits give low values 0.0785 | locus YDR162C, strain NBP2, hits give low values 0.0508 | locus YDR195W, strain ref2 0.112 | locus YDR297W, strain sur2, hits give low values 0.0548 | locus YDR318W, strain mcm21, hits give low values 0.0609 | locus YDR334W, strain swr1, hits give low values 0.0602 | locus YDR335W, strain msn5, hits give low values 0.0584 | locus YDR388W, hits give low values 0.0542 | locus YDR392W, strain spt3, hits give low values 0.0691 | locus YDR502C, strain sam2, hits give low values 0.0626 | locus YEL003W, strain gim4, hits give low values 0.0521 | locus YEL037C, strain rad23, hits give low values 0.0554 | locus YEL061C, strain CIN8 (second series), hits give low values 0.0588 | locus YEL061C, strain CIN8, hits give low values 0.0504 | locus YER015W, strain faa2, hits give low values 0.0619 | locus YER016W, strain bim1, hits give low values 0.0588 | locus YER110C, hits give low values 0.0699 | locus YER111C, strain swi4, hits give low values 0.0695 | locus YER155C, strain BEM2 (second series), hits give low values 0.0851 | locus YER155C, strain BEM2, hits give low values 0.0684 | locus YER167W, strain BCK2, hits give low values 0.0531 | locus YFR010W, strain ubp6, hits give low values 0.0641 | locus YGL078C, strain dbp3, hits give low values 0.0843 | locus YGL086W, strain mad1, hits give low values 0.0561 | locus YGL167C, strain pmr1, hits give low values 0.0723 | locus YGL173C, strain kem1, hits give low values 0.0635 | locus YGL227W, strain vid30, hits give low values 0.0611 | locus YGL240W, strain doc1, hits give low values 0.0709 | locus YGL248W, strain PDE1, hits give low values 0.05 | locus YGL253W, strain hxk2, hits give low values 0.0523 | locus YGR135W, strain pre9, hits give low values 0.0617 | locus YGR252W, strain gcn5, hits give low values 0.165 | locus YHR013C, strain ard1, hits give low values 0.0989 | locus YHR027C, strain rpn1, hits give low values 0.0592 | locus YHR030C, strain SLT2, hits give low values 0.0522 and 0.101 | locus YHR079C, strain IRE1 (second series), hits give low values 0.0549 | locus YHR079C, strain IRE1, hits give low values 0.104 | locus YHR094C, strain hxt1, hits give low values 0.0561 | locus YHR129C, strain ARP1, hits give low values 0.0578 | locus YHR142W, strain chs7, hits give low values 0.072 | locus YHR200W, strain rpn10, hits give low values 0.0568 | locus YIL066C, strain RNR3, hits give low values 0.054 | locus YIL073C, strain SPO22, hits give low values 0.12 | locus YIL125W, strain kgd1, hits give low values 0.0749 | locus YIR030C, strain dcg1, hits give low values 0.0563 | locus YJL092W, strain hpr5, hits give low values 0.0568 | locus YJL095W, strain BCK1 (second series), hits give low values 0.0554 | locus YJL095W, strain BCK1, hits give low values 0.0585 and 0.103 | locus YJL115W, strain asf1, hits give low values 0.0691 | locus YJL129C, strain trk1, hits give low values 0.0794 | locus YJL134W, strain LCB3, hits give low values 0.0506 | locus YJL154C, strain vps35, hits give low values 0.0594 | locus YJL164C, strain tpk1, hits give low values 0.057 | locus YJL166W, strain qcr8, hits give low values 0.0596 | locus YJL168C, strain set2, hits give low values 0.0557 | locus YJL187C, strain SWE1 (second series), hits give low values 0.0514 | locus YJL187C, strain SWE1, hits give low values 0.0563 | locus YJR043C, strain POL32, hits give low values 0.0648 | locus YJR066W, strain TOR1, hits give low values 0.00362 | locus YKL009W, strain mrt4, hits give low values 0.213 | locus YKL068W, hits give low values 0.172 | locus YKL085W, strain MDH1 (second series), hits give low values 0.0866 | locus YKL085W, strain MDH1, hits give low values 0.0866 | locus YKL160W, strain elf1, hits give low values 0.0603 | locus YKR001C, strain vps1, hits give low values 0.0608 | locus YKR026C, strain gcn3, hits give low values 0.0637 | locus YKR091W, strain srl3, hits give low values 0.0576 | locus YLL001W, strain dnm1, hits give low values 0.0592 | locus YLL026W, hits give low values 0.056 | locus YLL041C, strain sdh2, hits give low values 0.0575 | locus YLR027C, strain aat2, hits give low values 0.0549 | locus YLR039C, strain RIC1, hits give low values 0.0893 | locus YLR058C, strain SHM2, hits give low values 0.052 | locus YLR102C, strain apc9, hits give low values 0.0571 | locus YLR113W, strain HOG1, hits give low values 0.119 | locus YLR221C, strain rsa3, hits give low values 0.0575 | locus YLR258W, strain gsy2, hits give low values 0.0566 | locus YLR262C, strain YPT6 (second series), hits give low values 0.0719 | locus YLR262C, strain YPT6, hits give low values 0.0979 | locus YLR268W, strain sec22, hits give low values 0.0813 | locus YLR320W, strain mms22, hits give low values 0.0724 | locus YLR330W, strain CHS5, hits give low values 0.0528 | locus YLR342W, strain FKS1 (second series), hits give low values 0.0706 | locus YLR342W, strain FKS1, hits give low values 0.0618 | locus YLR357W, strain rsc2, hits give low values 0.114 | locus YLR370C, strain arc18, hits give low values 0.0577 | locus YLR371W, strain rom2, hits give low values 0.0597 | locus YLR384C, strain iki3, hits give low values 0.0598 | locus YLR418C, strain cdc73, hits give low values 0.0929 | locus YML016C, strain PPZ1, hits give low values 0.0514 | locus YML032C, strain rad52, hits give low values 0.0687 | locus YML120C, strain ndi1, hits give low values 0.0557 | locus YML124C, strain tub3, hits give low values 0.0571 | locus YMR058W, strain fet3, hits give low values 0.0582 | locus YMR078C, strain ctf18, hits give low values 0.0671 | locus YMR125W, strain sto1, hits give low values 0.073 | locus YMR129W, hits give low values 0.0561 | locus YMR205C, strain PFK2, hits give low values 0.0818 | locus YMR223W, strain ubp8, hits give low values 0.0638 | locus YMR231W, strain pep5, hits give low values 0.0634 | locus YMR307W, strain GAS1, hits give low values 0.113 | locus YNL067W, strain RPL9B, hits give low values 0.051 | locus YNL071W, strain lat1, hits give low values 0.0592 | locus YNL153C, strain GIM3, hits give low values 0.0542 | locus YNL183C, strain NPR1, hits give low values 0.00188 | locus YNL209W, strain ssb2, hits give low values 0.0576 | locus YNL233W, strain BNI4, hits give low values 0.0574 | locus YNL248C, strain rpa49, hits give low values 0.0804 | locus YNL250W, strain rad50, hits give low values 0.109 | locus YNL271C, strain bni1, hits give low values 0.0656 | locus YNL298W, strain CLA4, hits give low values 0.0604 | locus YNL307C, strain MCK1, hits give low values 0.0681 | locus YNL322C, strain KRE1 (second series), hits give low values 0.0636 | locus YNR049C, strain mso1, hits give low values 0.0552 | locus YNR052C, strain pop2, hits give low values 0.0587 | locus YOL006C, strain TOP1, hits give low values 0.115 | locus YOL147C, strain pex11, hits give low values 0.0557 | locus YOR001W, strain rrp6, hits give low values 0.0651 | locus YOR061W, strain CKA2, hits give low values 0.0485 | locus YOR069W, strain VPS5, hits give low values 0.0867 | locus YOR070C, strain gyp1, hits give low values 0.0566 | locus YOR080W, strain dia2, hits give low values 0.0634 | locus YOR083W, strain WHI5, hits give low values 0.0581 | locus YOR106W, strain vam3, hits give low values 0.0627 | locus YOR136W, strain idh2, hits give low values 0.0687 | locus YOR144C, strain elg1, hits give low values 0.0552 | locus YOR184W, strain ser1, hits give low values 0.0763 | locus YOR231W, strain MKK1, hits give low values 0.103 | locus YOR265W, strain rbl2, hits give low values 0.055 | locus YOR270C, strain vph1, hits give low values 0.0945 | locus YOR290C, strain snf2, hits give low values 0.0584 | locus YOR316C, strain cot1, hits give low values 0.056 | locus YPL051W, strain arl3, hits give low values 0.0608 | [1] 0.0718 | locus YPL078C, strain atp4, hits give low values 0.0619 | locus YPL106C, strain sse1, hits give low values 0.0907 | locus YPL240C, strain hsp82, hits give low values 0.057 | locus YPL256C, strain CLN2, hits give low values 0.105 | locus YPR119W, strain clb2, hits give low values 0.0584 | locus YPR141C, strain kar3, hits give low values 0.0826 | locus YPR163C, strain tif3, hits give low values 0.0658 | locus YPR167C, strain met16, hits give low values 0.059 | strain wtn01, hits give low values 0.0645

CC[N+](C)(C)Cc1ccccc1Br
inactive: locus YAL040C, strain CLN3, hits give low values 0.99 | locus YCL061C, strain MRC1 (second series), hits give low values 1.01 | locus YDR363W, strain ESC2, hits give low values 0.991 | locus YER002W, strain NOP16, hits give low values 0.993 | locus YGR078C, strain PAC10, hits give low values 0.99 | locus YNL175C, strain NOP13, hits give low values 1.01 | locus YNL197C, strain WHI3, hits give low values 1.01 | locus YNL224C, strain SQS1, hits give low values 0.983 | locus YOR083W, strain WHI5 (second series), hits give low values 0.974 | [1] 0.999 | locus YPL241C, strain CIN2, hits give low values 1.01
